Assay results from PubChem BioAssay AID686978 (National Center for Advancing Translational Sciences (NCATS), 2013).
Several values for one entry are separate records, joined by “and”; a condition that tells them apart may be missing. Equal values may be shown once. About 64,000 (15%) of roughly 420,000 compounds were called active. Roughly 27% stayed inconclusive and do not appear here. Calls follow the shape of the dose curve; as a rule, active = well fitted inhibition curve with a large enough effect; inconclusive = small, poorly fitted or top-dose-only effect; inactive = flat fitted curve, though single readings scatter. The entries come from a sample that favours actives as a whole.

Assay: qHTS for Inhibitors of human tyrosyl-DNA phosphodiesterase 1 (TDP1): qHTS in cells in absence of CPT; also: nearly all actives have a fitted effect of over 55% in size
Conditions: DT40 Tdp1-/- hTDP1 cells, no CPT, ATP luminescence, 48 h; series mostly up to 46.2 µM; activity change, negative = growth inhibition: at the top concentration
Method in brief: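 Growth of hTDP1-complemented DT40 Tdp1-knockout cells is measured by ATP luminescence after at least 48 hr compound exposure at 37 °C, with DMSO substituting for the 20 nM CPT used in the parallel screen.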
% is scaled to controls: 0 for no effect and ±100 for the full control effect; potency is read from the fitted curve at half-maximal effect.

SMILES | activity change, negative = growth inhibition | Potency
Cc1ccc(-c2nc3ccccc3c(=O)n2-c2ccc(Br)cn2)cc1 | -24.3% (inactive) | 
C=CCSSCC=C | 2.53% (inactive) | 
COc1cc2c(cc1OC)[C@@H]1C(=O)c3ccc(O)c(CC=C(C)C)c3OC1CO2 (some centres undefined) | -17.4% (inactive) | 
CN(c1ccccc1)c1ccc([N+](=O)[O-])c2nonc12 |  | 16.4 µM (active)
CCN(CC)c1ccc([N+](=O)[O-])c2cccnc12 | -6.29% (inactive) | 
Cc1cccc(Cn2cccc(C(=O)Nc3ccc4c(c3)OCCO4)c2=O)c1 |  | 20.6 µM (active)
COc1ccccc1C(=O)N[C@@H]1c2ccccc2C2(CCN(Cc3nc(C(C)C)cs3)CC2)[C@H]1O |  | 1.64 µM (active)
OC[C@@H]1CN(Cc2ccncc2)C[C@H](n2cnc3c(N4CCN(c5ccccc5)CC4)ncnc32)O1 |  | 2.91 µM (active)
CNP1(NC)=Nc2nn(-c3ccccc3)c(N)c2C(c2ccccc2)=N1 | -8.1% (inactive) | 
CN1CCN(c2cc(N3CCNCC3)ccc2[N+](=O)[O-])CC1 |  | 7.31 µM (active)
Cc1cc(C(=O)OCC(=O)Nc2c(F)cccc2F)c(C)n1C1CC1 | 2.09% (inactive) | 
COC(=O)C1=C(c2ccccc2)C[C@@H]2CC[C@H]1N2C(=O)N1CCCCC1 |  | 6.51 µM (active)
CCC1(CC(C)c2ccccc2)C(=O)NC(=O)NC1=O (centres undefined) | -14.9% (inactive) | 
CCC1(c2ccccc2)C(=O)NC(=O)N(C)C1=O (centres undefined) | -2.29% (inactive) | 
Cc1ccc(NC(=O)CN(C)CC(=O)Nc2cccc(F)c2)cc1[N+](=O)[O-] |  | 1.16 µM (active)
COC(=O)C1=C(c2ccc(Cl)c(C(F)(F)F)c2)C[C@@H]2CC[C@H]1N2C(=O)NC1CC1 |  | 10.3 µM (active)
O=C(N/N=C/c1ccc([N+](=O)[O-])o1)c1cc([N+](=O)[O-])cc([N+](=O)[O-])c1O | -54% (inactive) | 
OC1/C(=C/c2ccc(C(F)(F)F)cc2)N2CCC1CC2 (centres undefined) | -13% (inactive) | 
c1ccc2c(c1)[I+]c1ccccc1-2 |  | 33.5 nM (active) and 15.8 nM (active) and 126 nM (active)
CCN(CC)C(=O)c1ccc(NC(=O)c2cc(-n3cnnc3)ccc2Cl)cc1 | -6.17% (inactive) | 
O=c1[nH]c2ccccc2n1C1CCN(C(c2ccccc2)c2nnnn2Cc2ccccc2)CC1 (centres undefined) |  | 14.6 µM (active)
N#Cc1ccc(Cn2cc(C(=O)c3ccco3)c3ccccc32)cc1 |  | 23.1 µM (active)
CN1CCN(C(=O)O[C@@H]2c3nccnc3C(=O)N2c2ccc(Cl)cn2)CC1 | -14.9% (inactive) | 
CCCCC(=O)N/N=C/c1c(O)n(-c2ccccc2)c(=O)[nH]c1=O | -10.2% (inactive) | 
CCCCC/C=C\C/C=C\C/C=C\CCCCCCC(=O)NCCO | -2.66% [at 4.12 µM] (inactive) | 
COc1ccc(NC(=O)N2CCC3(CC2)OCCO3)c(OC)c1 | 7.95% (inactive) | 

SMILES | activity change, negative = growth inhibition | Potency
CN(C)C(=O)NC(O)C(Cl)(Cl)Cl (centres undefined) | 0.9% (inactive) | 
c1ccc(CCN2CCC3(CC2)OCCO3)cc1 | -14.2% (inactive) | 
CC(Cc1cccs1)NCc1ccc(Cl)cc1 (centres undefined) | 4.2% (inactive) | 
COc1ccccc1NC(=O)N1C[C@@H]2C[C@@H](C1)c1cccc(=O)n1C2 | 2.23% (inactive) | 
CCCCn1c(=O)c(C(=O)Nc2ccccc2Cl)c(O)c2ccccc21 |  | 25.9 µM (active)
CC(=NCc1ccc2c(c1)OCO2)c1c(O)[nH]c(=O)[nH]c1=O | -20.8% (inactive) | 
Cc1ccc(Cl)cc1N1CCN(C(=O)C2CCC(CNS(=O)(=O)c3cccs3)CC2)CC1 (centres undefined) |  | 18.4 µM (active)
Cc1ccc(NC(=O)COc2ccc(-n3ccnc3)cc2)cc1Cl |  | 20.6 µM (active)
c1cncc(CNC2=NCCC2)c1 | -15% (inactive) | 
CC1CCCCN1Cc1cccnc1 (centres undefined) | -1.31% (inactive) | 
O=C(c1cc2nc(-c3ccccc3)cc(-c3ccccc3)n2n1)N1CCC2(CC1)OCCO2 |  | 23.1 µM (active)
O=C(NC(=S)N1C[C@H]2C[C@H](C1)c1cccc(=O)n1C2)c1ccc(F)cc1 | -2.67% (inactive) | 
CCOP(=S)(OCC)SCOC(=O)NCC(=O)OC | -18.9% (inactive) | 
COP(=O)(NS(=O)(=O)c1ccccc1)OC | 10.3% (inactive) | 
COC(=O)C1=C(c2ccc(C(C)=O)cc2)C[C@@H]2CC[C@H]1N2C(=O)NCCNC(C)=O | 13.1% (inactive) | 
CC(CC(C#N)(c1ccccc1)c1ccccc1)N1CCCCC1 (centres undefined) | -3.92% (inactive) | 
c1ccc(CCCCN2CCC(c3ccccc3)CC2)cc1 |  | 11.9 µM (active) and 18.4 µM (active)
C=C(C)C1(CCCC)C(=O)NC(=S)NC1=O | -16.4% (inactive) | 
CCOP(=O)(OCC)C(NC(=O)c1ccc(C)cc1)C(Cl)(Cl)Cl (centres undefined) | -1.8% (inactive) | 
CCNc1nc2[nH]c(=O)c3c(c2s1)OC(N)=C(C#N)C3c1cccs1 (centres undefined) | -27.5% (inactive) | 
COc1ccc(-n2nnnc2C(c2cccc3ccccc23)N2CCC(n3c(=O)[nH]c4ccccc43)CC2)cc1 (centres undefined) |  | 16.4 µM (active)
CCC(=O)OC(Cc1ccccc1)(c1ccccc1)C(C)CN(C)C (centres undefined) | -21.9% (inactive) | 
CCC(=NCc1ccco1)c1c(O)n(Cc2ccccc2)c(=O)[nH]c1=O | -23.7% (inactive) | 
CC1CNCCN1c1ccc(Cl)cc1 (centres undefined) | -20.8% (inactive) | 
O=C1NC(=O)N(CCc2ccc(F)cc2)C(=O)/C1=C/C=C/c1ccccc1 |  | 6.51 µM (active)
COc1cc(OC)cc(C2(C#N)CCN(C)CC2)c1 | 6.77% (inactive) | 

SMILES | activity change, negative = growth inhibition | Potency
Cn1c(O)c(C=NCCN2CCNCC2)c(=O)n(C)c1=O | -2.35% (inactive) | 
OCC#CC[N+]1(CC#Cc2ccccc2)CCCC1 | 26.8% (inactive) | 
CCOC(=O)C1CN(C)CCC1=O (centres undefined) | -26% (inactive) | 
CCCCCn1c(=O)c(C(=O)NCc2ccccc2)c(O)c2ccccc21 |  | 6.51 µM (active)
Cc1ccsc1C(=O)C1CCCN(Cc2ccc(O)cc2)C1 (centres undefined) | -18% (inactive) | 
COc1cccc(C(=O)N2C[C@H]3C[C@@H](C2)c2cccc(=O)n2C3)c1 |  | inactive
CC[N+](CC)(CC)CCCCCCCCCC[N+](CC)(CC)CC | -1.16% (inactive) | 
CN(C)C(=O)Oc1ccc2c(c1)O/C(=C\c1ccccc1)C2=O | 1.24% (inactive) | 
O=C1NCN(c2ccccc2)C12CCN(C(c1cccs1)c1nnnn1C1CCCCC1)CC2 (centres undefined) |  | 16.4 µM (active)
CC1=CC(=O)C2=C(C)C[C@H](O)[C@H]3[C@H](C)C(=O)O[C@@H]3C12 (some centres undefined) | -4.46% (inactive) | 
C=CCN(CC=C)C(=O)Nc1ccc(OCC)cc1 |  | inactive
COc1ccccc1OC(=O)c1ccc(C)c(S(=O)(=O)N2CCOCC2)c1 | -10.1% (inactive) | 
CC(=O)N1CN2CN(C(C)=O)CC(C(=O)c3ccc(Br)cc3)(C2)C1 | 9.67% (inactive) | 
CCCCCn1c(=O)c(C(=O)Nc2c(C)n(C)n(-c3ccccc3)c2=O)c(O)c2ccccc21 |  | 4.61 µM (active)
COc1ccc(CNCCc2ccc3c(c2)OCO3)c(OC)c1OC | -22.3% (inactive) | 
O=C(O)/C=C/c1ccc2c(c1)OCO2 | 3.92% (inactive) | 
CO[C@@H]1C[C@@H](C[C@H]2CC[C@H](C)[C@@H]([C@@H](C)C(=O)O)O2)O[C@]2(O[C@](C)([C@H]3CC[C@@](C)(C4OC([C@H]5O[C@@](O)(CO)[C@H](C)C[C@@H]5C)C[C@@H]4C)O3)C[C@H]2C)[C@@H]1C (some centres undefined) |  | 0.588 µM (active)
CCOc1cccc(=NC2CCCCC2)c2c(C)[nH]c(C)c12 |  | 5.8 µM (active)
C[C@@]12CCC3C(CC[C@@H]4CC(O)CC[C@@]34C)C1CCC2O (some centres undefined) | 7.33% (inactive) | 
CN1CCC(OC(=O)c2cccc(F)c2)CC1 | -23.6% (inactive) | 
c1ccc(Cc2nn3c(Cn4cnc5ccccc54)nnc3s2)cc1 |  | 23.1 µM (active)
CC(C)=C[C@@H]1[C@@H](C(=O)OCc2coc(Cc3ccccc3)c2)C1(C)C | -4.94% (inactive) | 
CCOP(=S)(OCC)C(O)CCCCCn1c(=O)c(F)cn(C2CCCO2)c1=O (centres undefined) | -6.96% (inactive) | 
ClCCN(CCCl)c1ccc(C=Nc2ccc(/C=C/c3ccnc4ccccc34)cc2)cc1 |  | 11.2 µM (active)
COc1ccc(C2Oc3c(I)c(OC)cc(OC)c3CC2O)cc1OC (centres undefined) |  | inactive
COC(=O)C[C@H]1CC[C@H]2NC[C@@H](O)COC[C@@H]2O1 | 9.41% (inactive) | 

SMILES | activity change, negative = growth inhibition | Potency
C[C@]12CCC3C(CC[C@H]4[C@H](O)[C@H](O)CC[C@]34C)C1CCC2=O (some centres undefined) |  | 13 µM (active)
Cc1cccc(NC(=O)OC2CN3CCC2CC3)c1 (centres undefined) | -16% (inactive) | 
CSc1nc2ccc(C)cc2c(=O)n1-c1cccnc1 | -9.55% (inactive) | 
c1ccc2sc(C3CCCNC3)nc2c1 (centres undefined) | -13% (inactive) | 
CCN1CCN(C(=O)Cc2coc3cc(C)cc(C)c23)CC1 | -10.5% (inactive) | 
CN(C)CCCN=Cc1c(O)n(Cc2ccco2)c(=O)[nH]c1=O | -1.96% (inactive) | 
CC(=O)Cc1ccc(OC(C)C)cc1 | -10.7% (inactive) | 
CCOC(=O)c1c(C)c(C(=O)N2CCC3(CC2)OCCO3)c(C)n1CC | 4.35% (inactive) | 
COC12CC[C@@]3(C[C@@H]1C(C)(O)C(C)(C)C)[C@H]1Cc4ccc(O)c5c4[C@@]3(CCN1CC1CC1)[C@H]2O5 (some centres undefined) |  | 24.1 µM (active)
CCOC(=O)c1ccc(N2C(=O)c3[nH]nc(-c4ccccc4)c3C2c2ccc(C(C)C)cc2)cc1 (centres undefined) |  | 25.9 µM (active)
CCOC(=O)[C@]12Cc3ccccc3[C@H]1N(C1CCCCC1)C(=O)c1cc(OC)ccc12 |  | 3.66 µM (active)
c1ccc(CC2CCCCN2)cc1 (centres undefined) |  | inactive
CCC/C(=N\O)c1c[nH]c2ccccc12 | -19.1% (inactive) | 
Cc1cc(N2C(=O)C3CCCN3C2c2ccc(Cl)c(Cl)c2)no1 (centres undefined) | 6.03% (inactive) | 
CC1CC=CCC12C(=O)NC(=S)NC2=O (centres undefined) | 0.763% (inactive) | 
c1ccc(CCNC2CCCCCC2)cc1 | -14.6% (inactive) | 
O=C1NC(=O)N(Cc2ccco2)C(=O)/C1=C\c1cccn1CCOc1ccccc1 | -1.44% (inactive) | 
CC(C)c1c(CN(C)C(C)Cc2ccccc2)n(C)n(-c2ccccc2)c1=O (centres undefined) | 6.62% [at 21.1 µM] (inactive) | 
CC(=O)NCC1=C(c2ccc3ccccc3c2)C[C@@H]2CC[C@H]1N2Cc1ccco1 |  | 23.1 µM (active)
COc1ccc(C(=O)C2CCCN(Cc3ccc(C)s3)C2)cc1OC (centres undefined) |  | 14.6 µM (active)
COc1cc(C2c3cc4c(cc3C(O)C3COC(=O)C23)OCO4)cc(OC)c1OC (centres undefined) |  | 28.2 nM (active) and 73.1 nM (active)
CCCCn1c(O)c(C(CC)=NCc2ccco2)c(=O)[nH]c1=O | -24.9% (inactive) | 
CN1CCN(Cc2ccc(OC(F)(F)F)cc2)CC1 | -2.54% (inactive) | 
Cc1cc(C=C2C(=O)NC(=O)NC2=O)c(C)n1-c1ccncc1 | -8.31% (inactive) | 
Cc1nc2ccccc2c(=O)n1-c1ccc(Cl)cc1Cl |  | 23.1 µM (active)
CCCCCCN=C(CC)c1c(O)n(CCCC)c(=O)[nH]c1=O |  | 25.9 µM (active)
